Shown are actives, neighbours in structure and some others; about 5.3% of the full set was active somewhere.
FBPA coupling cs: inhibits coupling enzyme system, counter-screen for aldolase hits; coupling enzyme system counterscreen, AmpLite Red fluorescence; activity change, negative = inhibition, % at 58.2 µM, hits read low; 290,000 compounds, 0.67% hits; AID 2472; in the data active = activity change below about -30%
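Coupling enzymes only (glyceraldehyde-3-phosphate) + compound, at 57.5 uM final, 10 min RT; add substrate/coupling/AmpLite Red mix, 20 min RT; fluorescence ex 525/em 598 nm. Actives flag coupling-system interference.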
Tau fibril FP: blocks human tau fibril formation measured by polarization. Potency, µM (series often up to 57.7 µM), for inactives: at the highest dose activity, negative = inhibition, most hits filed as inhibitors. K18 P301L tau heparin fibrillization, Alexa594 FP, 6 h. 280,000 compounds, 0.39% hits; note: potency is the fitted concentration of half-maximal effect; nearly all actives have a fitted effect of over 55% in size
Target sequence (P10636 561-689 P618L limits assumed): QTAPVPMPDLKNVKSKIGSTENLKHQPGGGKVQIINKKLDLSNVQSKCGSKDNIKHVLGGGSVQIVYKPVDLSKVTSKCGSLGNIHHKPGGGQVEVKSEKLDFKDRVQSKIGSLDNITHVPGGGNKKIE
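Compound effects on tau fibrillization are measured by Alexa 594 fluorescence polarization (ex 555, em 632 nm). K18 P301L tau is used at 15 uM with 0.24 uM labeled tracer, and 20 uM heparin induces aggregation over 6 hr at 37 C.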
KDM4E inh: blocks human JMJD2E demethylase activity; B2RXH2; JMJD2E catalytic domain, FDH-coupled NADH fluorescence (FDH is formaldehyde dehydrogenase); Potency, µM (series often up to 57.1 µM), for inactives: at the top dose activity change, negative = inhibition, hits mostly inhibitors; 230,000 compounds, 1.6% hits; AID 2147; active = well fitted inhibition curve with a large enough effect, not every such curve was filed as active; inconclusive = small, poorly fitted or top-dose-only effect, or another doubt; inactive = no such curve, though single readings can be large or run the other way;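 note: potency is the fitted concentration of half-maximal effect; 0% = wells with enzyme and -100% = buffer wells without enzyme; nearly all actives have a fitted effect of over 50% in size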
Target sequence (B2RXH2 1-337 limits assumed): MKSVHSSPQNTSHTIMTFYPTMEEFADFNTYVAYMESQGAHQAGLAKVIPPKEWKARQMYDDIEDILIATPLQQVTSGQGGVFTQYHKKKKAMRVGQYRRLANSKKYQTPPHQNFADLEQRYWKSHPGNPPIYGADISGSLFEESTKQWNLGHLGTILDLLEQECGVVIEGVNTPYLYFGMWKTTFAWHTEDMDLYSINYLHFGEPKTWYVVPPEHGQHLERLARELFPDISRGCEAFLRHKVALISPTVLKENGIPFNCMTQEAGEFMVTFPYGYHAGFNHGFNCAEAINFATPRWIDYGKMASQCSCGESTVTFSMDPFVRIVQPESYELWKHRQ
Tau fluor counter: counter-screen for tau fibril formation inhibitors. 280,000 compounds, 0.93% hits. Potency, µM (series often up to 57.7 µM), without a hit: at the highest dose activity change, negative = decrease. tau K18 P301L Alexa594 fluorescence, heparin fibrillization; note: potency is the fitted concentration of half-maximal effect; nearly all actives have a fitted effect of over 55% in size
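Human tau K18 P301L (15 uM unlabeled, 0.24 uM Alexa 594-labeled) in 100 mM sodium acetate pH 7 with 20 uM heparin, 6 hr at 37 C. ThT 30 uM added, 1 hr ambient; Alexa 594 FP and total fluorescence read at 555/632 nm.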
Sfp PPTase inh: inhibitors of Bacillus subtilis Sfp phosphopantetheinyl transferase; Potency, µM, without a hit: largest response in the series, negative = inhibition, hits mostly inhibitors; Q9F4F7; Biochemical Sfp PPTase activity, qHTS; 310,000 compounds, 3.5% hits;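 note: the enzyme is Sfp with the accession as filed and its product quenches rhodamine fluorescence; potency is the fitted concentration of half-maximal effect; 0% = enzyme reaction without inhibitor and -100% = no enzyme wells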
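With Hepes-Na pH 7.6 buffer containing 10 mM MgCl2, Sfp (15 nM) modified BHQ-2-YbbR (12.5 uM) using rhodamine-CoA (5 uM). Two reads 30 minutes apart at 525/598 nm yielded each well's rate.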
Tau fibril ThT: tau fibrillization inhibition (ThT binding). P10636. recombinant tau K18 P301L (four-repeat tau fragment), heparin-induced fibrillization, ThT fluorescence. Potency, µM (highest dose often 57.4 µM), for inactives: at the highest dose activity, negative = inhibition, usual class: inhibitors. 270,000 compounds, 2.1% hits. AID 1460; note: potency is the fitted concentration of half-maximal effect; nearly all actives have a fitted effect of over 55% in size
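Heparin-induced (20 uM) aggregation of recombinant human K18 P301L tau, 15 uM unlabeled with 0.24 uM labeled, pH 7 acetate buffer, 6 hr at 37 C with compound. Fibrils quantified by 30 uM ThT fluorescence after 1 hr ambient incubation.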
* hit, by the source's call; ? = inconclusive; . = no result given; ! = not confirmed by another sample; [ ] = remark or other dose. Unless noted, calls come from the whole dose curve; as a rule, active = well fitted curve in the direction sought with a large enough effect; inconclusive = small, poorly fitted or top-dose-only effect, or another doubt; inactive = no such curve, though single readings can be large; an effect the other way counts as inactive or inconclusive. Unless noted, % is set by controls: 0 for no effect and ±100 for the full control effect.

SMILES	FBPA coupling cs	Tau fibril FP	KDM4E inh	Tau fluor counter	Sfp PPTase inh	Tau fibril ThT
CS(=O)(=O)Nc1cccc(-c2nccc(-n3ccnc3)n2)c1	0	-10%	?	-8%	56µM*	-20%
NC(=O)c1sc2nc3c(c(-c4ccco4)c2c1N)CCC3	-25	4%	-5%	-18%	10µM*	?
CCc1nc(N2CCCC(C)C2)c2oc3ccccc3c2n1 (stereo not given)	4	-11%	?	-3%	45µM*	?
Cn1cccc1/C=N/N1CCN(Cc2ccccc2Cl)CC1	-8	0%	-19%	-11%	56µM*	-13%
COC(=O)c1ccccc1NC(=O)NCc1ccc2c(c1)CCN2C(=O)c1ccccc1	.	2%	.	-19%	.	-15%
Cc1nc(CCNC(=O)CC2C(=O)NCCN2Cc2ccc(F)cc2)sc1C (stereo not given)	-6	-14%	-18%	-9%	32µM*	-18%
Cc1cc2n(n1)C(c1cn(-c3ccccc3)nc1C)Nc1ccccc1-2 (stereo not given)	-4	-9%	?	-19%	5%	-7%
O=C1c2cccnc2C(Nc2ccccc2)N1Cc1ccco1 (stereo not given)	-5	-1%	?	-9%	50µM*	?
CN(CC(=O)NCc1ccc(F)cc1)Cc1ccc(Br)cc1	3	.	.	.	-4%	.
Oc1cc2c(cc1O)C(c1ccccc1)CNCC2 (stereo not given)	-6	?	20µM*	?	79µM*!	?
Clc1ccccc1-c1nnc2sc(-c3ccc4c(c3)OCO4)nn12	6	-7%	?	2%	10µM*	-17%
C=CCOC(=O)C(=O)/C=C/c1csc2ccccc12	-3	0%	-28%	3%	40µM*	?
COc1ccccc1Nc1ccc([N+](=O)[O-])cc1N	-6	13%	-6%	?	-12%	14µM*
CCOC(=O)Cc1csc(NC(=O)c2sc3nc4ccc(C)cc4cc3c2N)n1	1	9%	2%	-16%	3%	3.2µM*
COC(=O)[C@@]1(Cc2ccc(OC)cc2)[C@H]2c3cc(C(=O)N(C)C)n(CCO)c3C[C@H]2CN1C(=O)c1ccccc1	2	-4%	11%	-8%	22%	-6%
COC/C=C/C1=CC2=CC(=O)C(C)(OC(=O)c3cnc4ccccc4n3)C(=O)C2=CN1Cc1ccc(OC)cc1 (stereo not given)	-9	?	-20%[11.4 µM]	?	1%	13µM*
O=C1NC(=O)/C(=C\c2ccc(Sc3ccc(Cl)cc3)o2)N1	1	-2%	-9%	-13%	-14%	-15%
CCn1c(N)c(C(=O)NCC2CCCO2)sc1=S (stereo not given)	-1	?	-16%	-16%	18µM*	35µM*
O=c1[nH]c2ccccc2c(O)c1SCCO	-2	-1%	?	-6%	79µM*	-16%
N#CC1=C(N)n2c(s/c(=C\c3ccco3)c2=O)=C(C#N)C1c1ccco1 (stereo not given)	-3	?	?	-27%	-86%	20µM*
C=CCn1c(N)c(C(=O)Nc2ccc(C)cc2)sc1=S	-2	2%	-1%	-11%	-2%	-12%
CCN1CCN(c2cc(N3CCN(C(=O)c4ccco4)CC3)c3c4c(onc24)-c2ccccc2C3=O)CC1	-30*	.	.	.	50µM*	.
Cc1ccc(-c2ccc(/C=C(\C#N)C(N)=S)n2C)cc1	-2	-3%	-6%	?	-4%	1µM*
NC(=O)c1sc2nc(-c3cccnc3)ccc2c1N	2	9%	-7%	-8%	?	.
CN1CCN(C(=O)c2ccc(CS(=O)(=O)c3c(Cl)cccc3Cl)o2)CC1	0	-8%	11%	-4%	14%	-4%
SMILES	FBPA coupling cs	Tau fibril FP	KDM4E inh	Tau fluor counter	Sfp PPTase inh	Tau fibril ThT
N/C(=N\OC(=O)/C=C/c1ccccc1)c1ccccn1	-1	-4%	-3%	-3%	-3%	-9%
O=C(Nc1ccc(F)cc1)[C@H](Cc1ccccc1)N1Cc2ccccc2C1=O	.	-6%	.	-13%	.	2%
O=C1C2Cc3c([nH]c4ccccc34)C(c3ccccc3)N2C(=O)C2Cc3c([nH]c4ccccc34)C(c3ccccc3)N12 (stereo not given)	0	-3%[11.6 µM]	.	-2%[11.6 µM]	-6%	-4%[11.5 µM]
c1ccc(CCn2cnc3ccccc32)cc1	2	14%	4%	13%	15%	11%
O=C(Cn1c(=O)nc(-c2ccccc2)c2cc(Cl)ccc21)NCCCc1ccccc1	.	0%	.	-19%	.	?
CCOc1ccc(-n2nc3ccc(NC(=O)c4cccc(F)c4)cc3n2)cc1	.	?	.	-6%	.	?
O=C1ON=C(c2ccccc2)/C1=C/c1ccc(O)c(O)c1	0	.	.	.	50µM*	.
CCN1CCN(C2=C(NS(=O)(=O)c3ccc(Br)cc3)C(=O)c3ccccc3C2=O)CC1	.	.	.	.	-13%	.
CCOC(=O)c1ccc(N2C(=O)c3[nH]nc(-c4ccccc4)c3C2c2ccc(CC)cc2)cc1 (stereo not given)	.	?	.	?	.	-8%
COc1cccc(C2CC(=O)N3CN(C4CCCCC4)CSC3=C2C#N)c1 (stereo not given)	.	?	.	-24%	.	35µM*
NNc1ccc(Cl)nn1	0	-3%	-12%	-14%	45µM*	?
Cc1nc(NC(=O)/C=C/c2ccccc2)n[nH]1	0	?	0%	-3%	1%	16µM*
CC1CCCN(C(=O)CSc2c3c(nc4cc(Cl)ccc24)CCCC3)C1 (stereo not given)	.	10%	.	-5%	.	-14%
O=C(Nc1ccc(C(F)(F)F)cc1)c1cc(S(=O)(=O)NCC2COc3ccccc3O2)ccc1F (stereo not given)	-3	13µM*	-2%	?	23%	7%
CCOC(=O)Cc1csc(NC(=O)Nc2ccc(OC(F)(F)F)cc2)n1	-3	?	18%	?	8%	-22%
CCc1c(C(C)S(=O)(=O)c2ccccc2)[nH]c(=O)n1CC (stereo not given)	0	-18%	?	-4%	50µM*	?
N#CCC(=O)NN	.	.	.	.	8%	.
COc1ccccc1Nc1nc(-c2cccc([N+](=O)[O-])c2)cs1	-8	1%	-6%	14µM*[quencher]	11µM*	?
O=C(Nc1nnc(S(=O)(=O)N2CCCC2)s1)c1ccccc1Cl	1	10%	.	?	13%	3.5µM*
COc1ccc(-n2c(=O)cnc3cnc(N4CCNCC4)nc32)cc1	-2	.	.	.	19%	.
N#CC1=C(N)Oc2n[nH]c(-c3cccs3)c2C1c1ccoc1 (stereo not given)	-11	?	-23%	-27%	-2%	?
CC[N+](CC)(CC)CCOc1ccc(/C=C/c2ccccc2)cc1	.	4%	.	-16%	-15%	?
